This is part of a sample that, as a whole, favours compounds with a hit. Of some 83,000 tested, about 20% had one in any assay.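 Single-dose data. Exposure time 48 hours. Values below 10 considered active.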 A number with no mark means an inactive call. Calls of active or inactive are those of the source.

Test in all cases: NCI-60 one-dose screen, 48 h (100 = growth as untreated, 0 = no growth, -100 = all killed)
One experiment relates to NCI-H23 lung. The following applies: 10 µM unless noted.
The next experiment relates to NCI-H226 lung. To be noted: 10 µM unless noted.
In the next experiment the test system is NCI-H322M lung. The following applies: 10 µM unless noted.
The next experiment has as its system HOP-62 NSCLC. The following applies: 10 µM unless noted.
For another experiment, the system named is NCI-H460 lung. To be noted: 10 µM unless noted.
The subject of the next experiment is 786-0 renal. The following applies: 10 µM unless noted.
In a further experiment the test system is COLO 205 colon. The following applies: 10 µM unless noted.
For another experiment, the system named is DU-145 prostate. To be noted: 10 µM unless noted.
The next experiment concerns K-562 leukemia. The following applies: 10 µM unless noted.
A further experiment deals with MALME-3M melanoma. The following applies: 10 µM unless noted.
For a further experiment, the system named is MDA-MB-231 breast. The following applies: 10 µM unless noted.
The next experiment deals with RXF 393 renal. To be noted: 10 µM unless noted.
The test system of the next experiment is SF-268 CNS. To be noted: 10 µM unless noted.
A further experiment concerns SF-295 CNS. The following applies: 10 µM unless noted.
The next experiment deals with SF-539 CNS. To be noted: 10 µM unless noted.
In the next experiment the test system is M14 melanoma. To be noted: 10 µM unless noted.
The next experiment concerns HOP-92 NSCLC. To be noted: 10 µM.
The test system of the next experiment is NCI-H522 lung. To be noted: 10 µM.
Another experiment concerns A549/ATCC NSCLC. To be noted: 10 µM unless noted.
The test system of the next experiment is UACC-257 melanoma. The following applies: 10 µM unless noted.

As for `Br/C(=N\Nc1nn[nH]n1)c1ccccc1`, the growth with NCI-H23 lung was 98.9%; in the experiment on NCI-H226 lung, 90.6%; in the experiment with NCI-H322M lung, 96.3%; with HOP-62 NSCLC it was 98%; in the experiment with NCI-H460 lung, 105%; with 786-0 renal, 92.2%. Besides, the growth in the experiment on COLO 205 colon was 104%; with DU-145 prostate, 119%; with K-562 leukemia it was 110%; in the experiment on MALME-3M melanoma, 104%; with MDA-MB-231 breast, 96.4%; with RXF 393 renal, 96.3%. Moreover, the growth is 114% in the experiment with SF-268 CNS, 101% in the experiment on SF-295 CNS, 96.7% with SF-539 CNS and 99% in the experiment on M14 melanoma.

Consider `CCCCCCCCC(=O)Nc1ccc(O)cc1`, for which the growth in the experiment with NCI-H23 lung was 92.3%; in the experiment with NCI-H226 lung, 104%; in the experiment with NCI-H322M lung, 88.1%; in the experiment on HOP-62 NSCLC, 99.3%; in the experiment with NCI-H460 lung it was 105%; with 786-0 renal it was 95.9%. The growth in the experiment on COLO 205 colon was 94.9%; in the experiment on DU-145 prostate, 103%; with K-562 leukemia, 91.2%; with MALME-3M melanoma, 87.7%; in the experiment on MDA-MB-231 breast it was 92.1%; in the experiment with RXF 393 renal it was 101%. Further, the growth is 92% with SF-268 CNS, 101% in the experiment on SF-295 CNS, 88.9% in the experiment on SF-539 CNS and 107% in the experiment on M14 melanoma.

On to `CNc1nc2ncn(C)c2c(=O)[nH]1`, for which the growth was 105% in the experiment with NCI-H23 lung; 98.5% in the experiment on NCI-H226 lung; 88.2% in the experiment with NCI-H322M lung; 96.5% with HOP-62 NSCLC; 103% with NCI-H460 lung; 103% in the experiment with 786-0 renal. In addition, the growth is 94.5% with COLO 205 colon; 106% in the experiment on DU-145 prostate; 65.5% in the experiment on K-562 leukemia; 98.8% in the experiment with MALME-3M melanoma; 90.9% in the experiment with MDA-MB-231 breast; 106% with RXF 393 renal. The growth with SF-268 CNS is 95.5%; in the experiment on SF-295 CNS, 101%; in the experiment on SF-539 CNS it was 96.2%; with M14 melanoma it was 112%.

Turning to `OCCN1CCCN(CCCN2c3ccccc3Sc3ccc(C(F)(F)F)cc32)CC1`, the growth in the experiment with NCI-H23 lung was 68.8%; in the experiment with NCI-H226 lung it was 92.7%; in the experiment on NCI-H322M lung, 73.6%; in the experiment on HOP-62 NSCLC it was 74.8%; in the experiment on NCI-H460 lung, 40.7%; with 786-0 renal it was 65.1%. Moreover, the growth in the experiment with COLO 205 colon is -81.8% (active); in the experiment on DU-145 prostate, 78.8%; in the experiment on K-562 leukemia it was 2.61% (active); in the experiment with MALME-3M melanoma, 44.5%; in the experiment with MDA-MB-231 breast it was 64.9%; in the experiment on RXF 393 renal, 47%. For the same compound, the growth was 64.9% in the experiment with SF-268 CNS, 31% in the experiment with SF-295 CNS, 67.2% with SF-539 CNS and 7.54% (active) in the experiment on M14 melanoma.

For `CC(=O)CCS(=O)c1ccccc1` (stereo unspecified), the growth with NCI-H23 lung is 98.1%; in the experiment on NCI-H226 lung it was 107%; with NCI-H322M lung it was 93.7%; in the experiment with HOP-62 NSCLC it was 105%; with HOP-92 NSCLC, 92.8%; with NCI-H522 lung, 82.7%. For the same compound, the growth is 96.1% in the experiment with A549/ATCC NSCLC; 105% with 786-0 renal; 124% in the experiment with COLO 205 colon; 103% with DU-145 prostate; 98.9% with K-562 leukemia; 97.2% in the experiment on MALME-3M melanoma. For the same compound, the growth with MDA-MB-231 breast was 106%; in the experiment with RXF 393 renal, 99.7%; with SF-268 CNS, 94.9%; in the experiment with SF-295 CNS it was 97.6%; with SF-539 CNS it was 113%; with UACC-257 melanoma, 99.5%. Further, the growth with M14 melanoma was 105%.

As for `O=C(/C=C\c1ccc(NCc2ccc(C(=O)O)cc2)cc1)CCl`, the growth was 94.3% in the experiment on NCI-H23 lung; 111% in the experiment with NCI-H226 lung; 97% in the experiment on NCI-H322M lung; 75.1% with HOP-62 NSCLC; 99.7% in the experiment with HOP-92 NSCLC; -78.1% (active) with NCI-H522 lung. The growth in the experiment on A549/ATCC NSCLC was 100%; in the experiment with 786-0 renal, 90.4%; in the experiment with COLO 205 colon, 78.6%; in the experiment with DU-145 prostate it was 112%; in the experiment with K-562 leukemia it was 9.08% (active); in the experiment with MALME-3M melanoma it was 88.8%. Besides, the growth in the experiment on MDA-MB-231 breast is 91.4%; with RXF 393 renal it was 65.2%; in the experiment on SF-268 CNS, 74%; in the experiment with SF-295 CNS, 96.4%; in the experiment with SF-539 CNS, 95%; in the experiment on UACC-257 melanoma it was 85.6%. Also, the growth with M14 melanoma was 90.7%.

As for `CC(=O)Oc1cc2ccccc2cc1C(C)C`, the growth is 107% with NCI-H23 lung; 101% in the experiment with NCI-H226 lung; 115% in the experiment with NCI-H322M lung; 104% in the experiment with HOP-62 NSCLC; 99% in the experiment with NCI-H460 lung; 101% in the experiment with 786-0 renal. In addition, the growth in the experiment on COLO 205 colon was 112%; in the experiment with DU-145 prostate, 126%; in the experiment with K-562 leukemia, 117%; with MALME-3M melanoma, 111%; with MDA-MB-231 breast, 117%; in the experiment with RXF 393 renal it was 102%. Further, the growth in the experiment with SF-268 CNS is 111%; in the experiment with SF-295 CNS, 96.8%; in the experiment with SF-539 CNS, 95%; with M14 melanoma it was 106%.

For `COc1cc(OC)c(/C=C/c2ccc3ccccc3[n+]2C)c(OC)c1`, the growth in the experiment on NCI-H23 lung is 1.71% (active); in the experiment on NCI-H226 lung, 26.2%; in the experiment on NCI-H322M lung, 17.7%; in the experiment on HOP-62 NSCLC, 28.4%; with NCI-H460 lung, 1.55% (active); in the experiment with 786-0 renal, 18.5%. In addition, the growth in the experiment with COLO 205 colon was -51.5% (active); in the experiment with DU-145 prostate, 22.3%; in the experiment with K-562 leukemia, 9.98% (active); with MALME-3M melanoma, 3.03% (active); in the experiment on MDA-MB-231 breast it was 28.2%; in the experiment with RXF 393 renal, 34.5%. The growth was 18% in the experiment on SF-268 CNS, -32.7% (active) with SF-295 CNS, -23.7% (active) with SF-539 CNS and 15.9% with M14 melanoma.

Take `CCOC(=O)C(C)C(C)(O)c1ccccc1` (stereo unspecified): the growth in the experiment on NCI-H23 lung was 98.5%; in the experiment with NCI-H226 lung, 94.1%; with NCI-H322M lung it was 93.2%; in the experiment with HOP-62 NSCLC, 109%; in the experiment with NCI-H460 lung, 103%; in the experiment with 786-0 renal, 94.1%. Also, the growth in the experiment on COLO 205 colon is 112%; with DU-145 prostate, 110%; in the experiment with K-562 leukemia, 100%; with MALME-3M melanoma, 84.2%; with MDA-MB-231 breast, 103%; in the experiment with RXF 393 renal it was 103%. The growth with SF-268 CNS was 98.6%; in the experiment on SF-295 CNS, 103%; in the experiment on SF-539 CNS, 105%; with M14 melanoma it was 96.3%.

For the compound `CCCCN(CCCC)c1ccc(C(=O)O)cc1`, the growth in the experiment with NCI-H23 lung was 98.1%; in the experiment on NCI-H226 lung, 99.5%; in the experiment on NCI-H322M lung, 98.4%; in the experiment on HOP-62 NSCLC, 98%; with NCI-H460 lung, 104%; in the experiment with 786-0 renal it was 99.4%. Besides, the growth in the experiment with COLO 205 colon was 98.8%; in the experiment on DU-145 prostate, 101%; in the experiment on K-562 leukemia it was 107%; with MALME-3M melanoma it was 74%; with MDA-MB-231 breast it was 120%; in the experiment with RXF 393 renal it was 105%. Further, the growth with SF-268 CNS was 101%; in the experiment on SF-295 CNS, 97.7%; with SF-539 CNS, 109%; in the experiment on M14 melanoma, 103%.
